Data published in PubChem BioAssay (NCATS).
Inconclusive results are not listed. Activity calls are given as the source filed them. Calls come from the whole dose curve; as a rule, active = well fitted cell-killing curve with a large enough effect; inconclusive = small, poorly fitted or top-dose-only effect, or effect the other way; inactive = flat fitted curve, though single readings scatter.

Legend:
Assay in all cases: Primary qHTS to identify gynecologic anti-cancer compounds using libraries of approved drugs and bioactive compounds (AID 1345084); note: nearly all actives have a fitted effect of over 55% in size
[1] = system: C33A; settings: Gynecologic cancer cell panel viability, ATPlite luminescence, 48 h; series mostly up to 57.5 µM
Summary of the method: (§1)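 Five-point cytotoxicity, 48 h drug exposure at 37 C, 5% CO2, on cells seeded 16 h beforehand. ATP content read by ATPlite luminescence.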

[2] = system: CAOV3; settings: Gynecologic cancer cell panel viability, ATPlite luminescence, 48 h; series mostly up to 57.5 µM
Summary of the method: as §1

[3] = system: CASKI; settings: Gynecologic cancer cell panel viability, ATPlite luminescence, 48 h; series mostly up to 57.5 µM
Summary of the method: as §1

[4] = system: Es-2; settings: Gynecologic cancer cell panel viability, ATPlite luminescence, 48 h; series mostly up to 57.5 µM
Summary of the method: as §1

[5] = system: HeLa; settings: Gynecologic cancer cell panel viability, ATPlite luminescence, 48 h; series mostly up to 57.5 µM
Summary of the method: as §1

[6] = system: Hek293T; settings: Gynecologic cancer cell panel viability, ATPlite luminescence, 48 h, control line for the selectivity index; series mostly up to 57.5 µM
Summary of the method: as §1

[7] = system: JEG-3; settings: Gynecologic cancer cell panel viability, ATPlite luminescence, 48 h; series mostly up to 57.5 µM
Summary of the method: as §1

[8] = system: OV90; settings: Gynecologic cancer cell panel viability, ATPlite luminescence, 48 h; series mostly up to 57.5 µM
Summary of the method: as §1

[9] = system: PA-1; settings: Gynecologic cancer cell panel viability, ATPlite luminescence, 48 h; series mostly up to 57.5 µM
Summary of the method: as §1

[10] = system: SKOV3; settings: Gynecologic cancer cell panel viability, ATPlite luminescence, 48 h; series mostly up to 57.5 µM
Summary of the method: as §1

[11] = system: Tov-21-G; settings: Gynecologic cancer cell panel viability, ATPlite luminescence, 48 h; series mostly up to 57.5 µM
Summary of the method: as §1

[12] = system: Tov112D; settings: Gynecologic cancer cell panel viability, ATPlite luminescence, 48 h; series mostly up to 57.5 µM
Summary of the method: as §1

Measured: Potency

CC(C)=C1CC2C(CCC2(C)O)C(C)(O)CC1=O (stereo not drawn)
inactive: all assays above

C=C[C@H]1[C@H](O[C@@H]2O[C@H](CO)[C@@H](O)[C@H](O)[C@H]2O)OC=C(C(=O)OC)[C@H]1CC=O
inactive: all assays above

Cc1cc(-n2c(=O)[nH]c(=O)n(C)c2=O)ccc1Oc1ccc(SC(F)(F)F)cc1
inactive: all assays above

O=C(NCCN1CCCC1)c1cc(-c2ccc(CN3CCOCC3)cc2)nc2ccc(F)cc12
inactive: all assays above

CCCCS(=O)(=O)NC(Cc1ccc(OCCCCC2CCNCC2)cc1)C(=O)O (stereo not drawn)
inactive: all assays above

C=C(C(=O)O)[C@H]1C[C@]2(C)C(=O)CC[C@]23O[C@H]1C[C@@H]3C
inactive: all assays above

C=C1C(O)CC2C(C(=O)O)=COC(O[C@@H]3O[C@H](COC(=O)c4ccc(O)cc4)[C@@H](O)[C@H](O)[C@H]3O)C12 (stereo partly drawn)
inactive: all assays above

CC(C)c1ccc2c(c1)C(O)CC1C(C)(C(=O)O)CCCC21C (stereo not drawn)
inactive: all assays above

CC1(C)CC[C@]2(C(=O)O[C@@H]3O[C@H](CO)[C@@H](O)[C@H](O)[C@H]3O)[C@H](O)C[C@]3(C)C(=CCC4[C@@]5(C)CC[C@H](O[C@@H]6OC[C@@H](O)[C@H](O)[C@H]6O)[C@@](C)(C(=O)O)C5CC[C@]43C)[C@@H]2C1 (stereo partly drawn)
inactive: all assays above

COC(=O)C1=COC(OC2OC(CO)C(O)C(O)C2O)C2C(COC(=O)/C=C/c3ccc(O)c(O)c3)C(O)C(O)C12 (stereo not drawn)
inactive: all assays above

O=C(Nc1ccc(N2CCC(C(=O)N3CCOCC3)CC2)cc1)c1cnc(Oc2ccccc2)nc1
inactive: all assays above

Cn1c2ccc(NC(=O)c3ccccc3)cc2c(=O)n2nc(C(=O)O)cc12
inactive: all assays above

CC(C)=CCc1cc(O[C@@H]2O[C@H](CO[C@@H]3OC[C@](O)(CO)[C@H]3O)[C@@H](O)[C@H](O)[C@H]2O)ccc1O
inactive: all assays above

CC(NC(=O)c1ccccc1N)C(=O)O (stereo not drawn)
inactive: all assays above
